Experimental data from PubChem BioAssay (Tox21).
Results filed as inconclusive are left out. The source made the active and inactive calls. The call rests on the fitted dose curve; in most records, active means well fitted activation curve with a large enough effect in the signal ratio in the repeat runs (not every such curve was filed as active); inconclusive means weak or mixed curves, or effect the other way; inactive means flat fitted curve, though single readings scatter; the % refers to the signal ratio.

Test: qHTS assay to identify small molecule agonists of the endoplasmic reticulum stress response signaling pathway (AID 1159516)
Conditions: ESRE-bla HeLa, ER stress beta-lactamase reporter, 5 h; series mostly up to 61 µM
In short: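 HeLa ESRE-bla reporter line; cpd 5 h, 37 C/5% CO2; LiveBLAzer B/G FRET substrate 2 h RT; ex 405, em 460/530 nm.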
For `CCc1cc(C(C)(C)C)c(O)c(C(C)(C)C)c1`, the outcome was “inactive”.
With `COC(=O)[C@H]1[C@H]2C[C@@H]3c4[nH]c5cc(OC)ccc5c4CCN3C[C@H]2C[C@@H](OC(=O)c2cc(OC)c(OC)c(OC)c2)[C@@H]1OC` the outcome was “inactive”.
In the case of `NCCCCCC(=O)O`, the outcome was “inactive”.
In the case of `CCCCCCCCCCCCCCCCCl`, the outcome was “inactive”.
With `CC(C)(C)NCC(O)COc1ccccc1OCC1CCCO1` (configuration not stated) the outcome was “inactive”.
For `CC(N)=O`, the outcome was “inactive”.
For `O=Nc1ccc(Nc2ccccc2)cc1`, the outcome was “inactive”.
For `O=c1n(CC2CO2)c(=O)n(CC2CO2)c(=O)n1CC1CO1` (configuration not stated), the outcome was “inactive”.
With `CCC(=O)/C=C/C1C(C)=CCCC1(C)C` (configuration not stated) the outcome was “inactive”.
For `NC(N)=Nc1nc(CSCC/C(N)=N/S(N)(=O)=O)cs1`, the outcome was “inactive”.
In the case of `CC(=O)CC(C)=O`, the outcome was “inactive”.
For `CC(=O)OCC1=C(C(=O)O)N2C(=O)[C@@H](NC(=O)Cc3cccs3)[C@H]2SC1`, the outcome was “inactive”.
For `OCC(CO)N[C@H]1C[C@](O)(CO)[C@@H](O)[C@H](O)[C@H]1O`, the outcome was “inactive”.
In the case of `CC1COC(=O)O1` (configuration not stated), the outcome was “inactive”.
For `Cc1occc(=O)c1OC(=O)C(C)C`, the outcome was “inactive”.
For `C=C(C)C1CC=C(C)C(OC(C)=O)C1` (configuration not stated), the outcome was “inactive”.
In the case of `Cc1scc2c1N(C(=O)CN1CCN(C)CC1)c1ccccc1NC2=O`, the outcome was “inactive”.
In the case of `O=S(=O)(O)c1ccc2nc(-c3ccccc3)[nH]c2c1`, the outcome was “inactive”.
In the case of `CCC[C@H](N[C@@H](C)C(=O)N1[C@H](C(=O)O)C[C@@H]2CCCC[C@@H]21)C(=O)OCC`, the outcome was “inactive”.
For `CCCCCCCCCCCC[N+](C)(C)C`, the outcome was “inactive”.
With `Cc1cc(C2(c3cc(C)c(O)cc3C)OS(=O)(=O)c3ccccc32)c(C)cc1O` the outcome was “inactive”.
In the case of `CC[C@@H](N)CO`, the outcome was “inactive”.
For `CNC1(C)C2CCC(C2)C1(C)C` (configuration not stated), the outcome was “inactive”.
In the case of `CC(=O)O[C@]1(C(C)=O)CC[C@H]2[C@@H]3C[C@H](C)C4=CC(=O)CC[C@]4(C)[C@H]3CC[C@@]21C`, the outcome was “inactive”.
In the case of `c1ccc2n[nH]nc2c1`, the outcome was “inactive”.
In the case of `CCc1ccc(C(c2ccc(CC)cc2)C(Cl)Cl)cc1`, the outcome was “inactive”.
In the case of `CCN(CC)C(=O)Nc1ccc(OCC(O)CNC(C)(C)C)c(C(C)=O)c1` (configuration not stated), the outcome was “inactive”.
For `Cc1cc(C(C)(C)C)c(O)c(C(C)(C)C)c1`, the outcome was “inactive”.
For `COc1cc(C(=S)N2CCOCC2)ccc1O`, the outcome was “inactive”.
With `NNCCc1ccccc1` the outcome was “inactive”.
With `CC(C)(C)NC(=O)[C@@H]1CN(Cc2cccnc2)CCN1C[C@@H](O)C[C@@H](Cc1ccccc1)C(=O)N[C@H]1c2ccccc2C[C@H]1O` the outcome was “inactive”.
With `CC(C)CCOCc1ccccc1` the outcome was “inactive”.
